PubChem BioAssay (NCI)
Where “and” joins values, the source holds several entries; their conditions need not be identical. Identical values can stand only once. This is part of a sample that, as a whole, favours compounds with a hit. Of some 83,000 tested, about 20% had one in any assay.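 Negative percent growth values reflect cell death: -40 means 40% of the cells present at the start died, and -100 means all died.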 Calls of active or inactive are those of the source. How the source made its calls: active means growth percent below 10; inactive means the rest. Where a SMILES comes first, the peptide text is derived from it. [ ]: non-standard residue; d: D form. ξ: configuration not given here. ξV = CC(C)C(N)C(=O)O

Key:
Assay in all cases: NCI-60 one-dose screen, 48 h (100 = growth as untreated, 0 = no growth, -100 = all killed)
T-47D breast = system: T-47D breast
BT-549 breast = system: BT-549 breast
MDA-MB-435 melanoma = system: MDA-MB-435 melanoma
SW-620 colon = system: SW-620 colon
MCF7 breast = system: MCF7 breast
HCT-116 colon = system: HCT-116 colon
HCC-2998 colon = system: HCC-2998 colon
KM12 colon = system: KM12 colon

| SMILES | growth (T-47D breast; 10 µM) | growth (BT-549 breast; 10 µM) | growth (MDA-MB-435 melanoma; 10 µM) | growth (SW-620 colon; 10 µM) | growth (MCF7 breast; 10 µM) | growth (HCT-116 colon; 10 µM) | growth (HCC-2998 colon; 10 µM) | growth (KM12 colon; 10 µM) | growth (MCF7 breast; 100 µM) | growth (T-47D breast; 100 µM) | growth (BT-549 breast; 100 µM) | growth (MDA-MB-435 melanoma; 100 µM) | growth (SW-620 colon; 100 µM) | growth (HCT-116 colon; 100 µM) | growth (HCC-2998 colon; 100 µM) | growth (KM12 colon; 100 µM) |
| --- | --- | --- | --- | --- | --- | --- | --- | --- | --- | --- | --- | --- | --- | --- | --- | --- |
| CC(C)C(NC(=O)CN)C(=O)O (stereo not given) (H-Gly-[ξV]-OH) | 102% (inactive) | 83.4% (inactive) and 116% (inactive) | 104% (inactive) and 101% (inactive) | 117% (inactive) and 101% (inactive) | 106% (inactive) and 101% (inactive) | 96.9% (inactive) and 107% (inactive) | 103% (inactive) and 106% (inactive) | 109% (inactive) and 106% (inactive) | – | – | – | – | – | – | – | – |
| CC[N+](CC)=c1ccc2nc3c(cc(N)c4ccccc43)oc-2c1 | -44% (active) | -53.4% (active) | -82.2% (active) | -25.2% (active) | -46.3% (active) | -27.1% (active) | -78% (active) | -44.2% (active) | – | – | – | – | – | – | – | – |
| COc1c(O)cc2oc3cc(O)c(CC=C(C)C)c(O)c3c(=O)c2c1CC=C(C)C | 48% (inactive) | 105% (inactive) | 70.1% (inactive) | 60.9% (inactive) | 16.8% (inactive) | 23.7% (inactive) | 42.1% (inactive) | 38.1% (inactive) | – | – | – | – | – | – | – | – |
| O=C(C(=Cc1ccccc1)C(=O)c1ccccc1)c1ccccc1 | 65.5% (inactive) and 74.7% (inactive) | 66% (inactive) and 103% (inactive) | 63.5% (inactive) and 104% (inactive) | 44.3% (inactive) and 84.4% (inactive) | 25.1% (inactive) and 89.3% (inactive) | 18.3% (inactive) and 62.2% (inactive) | 92.4% (inactive) and 129% (inactive) | 47.8% (inactive) and 88.9% (inactive) | – | – | – | – | – | – | – | – |
| COC1OCC(O)C(O)C1O (stereo not given) | 105% (inactive) | 105% (inactive) | 100% (inactive) | 99.3% (inactive) | 90.7% (inactive) | 102% (inactive) | 107% (inactive) | 103% (inactive) | – | – | – | – | – | – | – | – |
| CCCCCC(C)c1ccc(O)c(C)c1 (stereo not given) | 101% (inactive) | 99.7% (inactive) | 105% (inactive) | 105% (inactive) | 92% (inactive) | 95.8% (inactive) | 103% (inactive) | 106% (inactive) | – | – | – | – | – | – | – | – |
| Oc1ccc(N=Nc2ccccn2)c(O)c1 | 37.3% (inactive) | 36.6% (inactive) | 32.5% (inactive) | 32.9% (inactive) | 14.5% (inactive) | 18.7% (inactive) | 30% (inactive) | 26.9% (inactive) | – | – | – | – | – | – | – | – |
| COC(=O)C1=COC(C)C2C[n+]3ccc4c([nH]c5ccccc54)c3CC12 (stereo not given) | 100% (inactive) and 91.5% (inactive) | 107% (inactive) and 102% (inactive) | 106% (inactive) and 109% (inactive) | 100% (inactive) and 84% (inactive) | 96% (inactive) and 79.2% (inactive) | 98.4% (inactive) and 99.5% (inactive) | 111% (inactive) and 94.1% (inactive) | 102% (inactive) and 97.8% (inactive) | 28.2% (inactive) and 1% (active) | – | – | – | – | – | – | – |
| O=C(/C=C/c1cccnc1)c1ccccc1 | 86.5% (inactive) | 103% (inactive) | 80.2% (inactive) | 23% (inactive) | 26.1% (inactive) | 21.1% (inactive) | 86% (inactive) | 51.4% (inactive) | – | – | – | – | – | – | – | – |
| CCN(CC)c1ccc(NC(C(=O)c2ccccc2)c2ccccc2)cc1 (stereo not given) | 8.44% (active) | 2.75% (active) | 3.95% (active) | 6.54% (active) | 11.1% (inactive) | -19.6% (active) | 65.1% (inactive) | 65.1% (inactive) | – | – | – | – | – | – | – | – |
| CCCCCCCCCCCCSC(=NC)NC | -7.65% (active) and 49.6% (inactive) | 45.3% (inactive) and 86.4% (inactive) | -15.7% (active) and 43.4% (inactive) | -25.5% (active) and 32.3% (inactive) | -9.44% (active) and 22.6% (inactive) | 1.94% (active) and 47.4% (inactive) | -54.8% (active) and -34.7% (active) | 17.1% (inactive) and 44.8% (inactive) | – | – | – | – | – | – | – | – |
| O=c1ccn(C2CC(O)C(COC(c3ccccc3)(c3ccccc3)c3ccccc3)O2)c(=O)[nH]1 (stereo not given) | 84.7% (inactive) | 84.2% (inactive) | 76.1% (inactive) | 99.4% (inactive) | 79.2% (inactive) | 82.2% (inactive) | 122% (inactive) | 90.4% (inactive) | 16.5% (inactive) | 25.7% (inactive) | 13.9% (inactive) | 45% (inactive) | 62.2% (inactive) | 33.9% (inactive) | 64.2% (inactive) | 40.3% (inactive) |
